PMP22 txn – modulators of PMP22 gene transcription in S16 Schwann cells. Potency, µM (titrated, usually from 57.5 µM), for the others: top-dose activity change, negative = inhibition, usual class: inhibitors. actives 2% (n = 43,000). S16 Pmp22-F2sN Schwann cells, FLuc/NLuc coincidence luminescence, 24 h; active = clear falling dose curves in both reporters; inconclusive = both reporters move, but less clearly or upward; inactive = either reporter flat; the % is the NLuc reporter signal; note: potency is the fitted concentration of half-maximal effect; % is set by controls: 0 for no effect and ±100 for the full control effect
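S16 Schwann cells carrying FLuc/NLuc coincidence reporter in the Pmp22 3' UTR treated with compound 24 h at 37C; FLuc then NLuc luminescence read sequentially by dual-luciferase reagents.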
p53null 32C tox – p53 null cell cytotoxicity, permissive temperature. H1299-neo p53 null cells, ATP luminescence, 24 h, 32C. Potency, µM (top dose mostly 46.1 µM), without a hit: at the top dose activity change, negative = cytotoxicity, hits mostly cytotoxic. actives 0.62% (n = 55,000). AID 903;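 note: potency is the fitted concentration of half-maximal effect; 0% = DMSO only and -100% = full killing by 100 µM tamoxifen; nearly all actives have a fitted effect of over 55% in size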
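We seeded p53-null H1299-neo cells, incubated them overnight at 37C, and added compounds across a range up to 46 uM. After 24 hours at 32C, ATP reagent was applied for 20 min at room temperature and luminescence recorded.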
SKOV3 invasion – blocks SKOV3ip1 adhesion and invasion in omental model; SKOV3ip1-GFP adhesion/invasion on 3D omental model, fluorescence; Potency, µM (doses to about 45.8 µM), for inactives: at the highest dose activity change, negative = inhibition, usual class: inhibitors; actives 0.1% (n = 46,000); AID 1963576;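 note: potency is the fitted concentration of half-maximal effect; plate controls were DMSO wells for no effect and tomatine positive control wells for full effect; nearly all actives have a fitted effect of over 65% in size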
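A 3D layer of primary human omental fibroblasts, mesothelial cells, fibronectin and collagen I, grown 48 hr, received SKOV3ip1-GFP cells in serum-free medium plus compounds at 0.36-46 umol/L. After 2 hr RT and 16 hr 37 C, fixed adherent GFP cells were counted; normalized to DMSO and tomatine.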
pS6 MEF inh – reduces mTORC1 signaling in Tsc2 and p53 null MEF cells. Tsc2-/- p53-/- MEF, phospho-rpS6 immunofluorescence/PI, 24 h. Potency, µM (doses to about 38.3 µM), inactives show at the highest dose activity change, negative = inhibition, actives largely listed as inhibitors. actives 0.78% (n = 44,000). AID 493208;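 note: potency is the fitted concentration of half-maximal effect; plate controls were DMSO for no effect and rapamycin for full effect; nearly all actives have a fitted effect of over 50% in size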
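Cell-based qHTS: Tsc2-/- p53-/- MEF, 24 h cpd, 37 °C; fix/perm, anti-phospho-S6 Alexa-488 + PI; Acumen 488 nm scan; pS6/PI ratio, % positive cells; rapamycin 7.5 nM = inhibition ref; PI count = viability.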
S16 viability – S16 Schwann cell cytotoxicity. S16 Pmp22-F2sN Schwann cells viability, CellTiter-Glo, 24 h. Potency, µM (doses to about 57.5 µM), inactives show top-dose activity change, negative = cytotoxicity, hits mostly cytotoxic. actives 0.48% (n = 43,000); note: potency is the fitted concentration of half-maximal effect; % is set by controls: 0 for no effect and ±100 for the full control effect; nearly all actives have a fitted effect of over 65% in size
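Viability was measured by CellTiter-Glo luminescence (15 min, room temperature). This followed 24 h at 37 °C of compound exposure (23 nL pin transfer) in S16 Pmp22-F2sN Schwann cells, 500-1,000 per well.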
p53null 39C tox – selectivity test: cytotoxicity in p53 null cells, nonpermissive temperature; H1299 p53-null (neo) cells, 39C, ATPlite viability, 24 h; Potency, µM (top dose mostly 46.1 µM), for inactives: at the top dose activity, negative = cell killing, most hits filed as cytotoxic; actives 0.97% (n = 55,000); AID 904;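 note: potency is the fitted concentration of half-maximal effect; 0% = DMSO only and -100% = full killing by 100 µM tamoxifen; nearly all actives have a fitted effect of over 50% in size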
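Following overnight plating at 37C (600 cells/well), H1299-neo or H1299-p53A138V cells are dosed up to 46 uM. Incubation lasts 24 hr at 39C before ATP detection.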
NLuc saturating – inhibits NanoLuc at saturating substrate, PMP22 counter-screen. AID 1508638. Potency, µM (titrated, usually from 57.5 µM), for the others: at the highest dose activity change, negative = inhibition, hits mostly inhibitors. Secreted NLuc enzyme (filtered S16 cell medium), Nano-Glo luminescence. actives 4% (n = 690). shares compounds with PMP22 txn; note: potency is the fitted concentration of half-maximal effect; % is set by controls: 0 for no effect and ±100 for the full control effect
NLuc Km ctr – NanoLuc inhibition at Km substrate, PMP22 artifact check. shares compounds with PMP22 txn. secreted NLuc enzyme, coelenterazine luminescence, Km conditions. Potency, µM (titrated, usually from 57.5 µM), for the others: at the highest dose activity change, negative = inhibition, most hits filed as inhibitors. actives 5% (n = 690). AID 1508639; note: potency is the fitted concentration of half-maximal effect; % is set by controls: 0 for no effect and ±100 for the full control effect
FLuc counter – counter-screen for PMP22 expression modulators: firefly luciferase inhibition. shares compounds with PMP22 txn. purified P. pyralis FLuc, luminescence, 10 min. Potency, µM (doses to about 57.5 µM), inactives show at the highest dose activity, negative = inhibition, most hits filed as inhibitors. 690 tested, under 10 active; note: % of control where 0% means no effect
Target sequence (P08659 whole entry, looked up): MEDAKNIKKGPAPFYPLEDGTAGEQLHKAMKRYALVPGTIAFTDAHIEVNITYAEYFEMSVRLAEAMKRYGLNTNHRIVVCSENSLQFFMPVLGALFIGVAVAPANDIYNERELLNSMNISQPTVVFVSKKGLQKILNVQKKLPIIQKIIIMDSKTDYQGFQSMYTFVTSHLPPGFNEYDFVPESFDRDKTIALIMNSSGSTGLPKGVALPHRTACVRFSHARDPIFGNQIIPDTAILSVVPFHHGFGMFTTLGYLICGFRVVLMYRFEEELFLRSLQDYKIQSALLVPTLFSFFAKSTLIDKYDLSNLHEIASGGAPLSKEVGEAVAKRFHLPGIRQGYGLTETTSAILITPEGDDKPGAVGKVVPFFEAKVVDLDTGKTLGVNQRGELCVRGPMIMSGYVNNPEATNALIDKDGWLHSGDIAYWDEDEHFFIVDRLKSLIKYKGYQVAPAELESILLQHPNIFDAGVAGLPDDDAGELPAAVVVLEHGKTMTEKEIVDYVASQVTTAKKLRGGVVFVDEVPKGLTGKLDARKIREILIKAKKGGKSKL
S16 F2sN tox cnf – S16 Schwann cell cytotoxicity, confirmatory; shares compounds with PMP22 txn; Potency, µM (doses to about 57.5 µM), for inactives: top-dose activity change, negative = viability loss, most hits filed as cytotoxic; actives 7% (n = 690); S16 Schwann cells viability, CellTiter-Glo ATP luminescence, 24 h; note: potency is the fitted concentration of half-maximal effect; % is set by controls: 0 for no effect and ±100 for the full control effect
PMP22 txn conf – PMP22 transcription modulation, confirmatory. Potency, µM (top dose mostly 57.5 µM), inactives show at the highest dose activity change, negative = inhibition, usual class: inhibitors. shares compounds with PMP22 txn. S16 Schwann cells Pmp22-F2sN, dual luciferase, 24 h. actives 22% (n = 690); active = clear falling dose curves in both reporters; inconclusive = both reporters move, but less clearly or upward; inactive = either reporter flat; the % is the FLuc reporter signal; note: potency is the fitted concentration of half-maximal effect
PMP22 prot conf – confirmation of modulators of rat PMP22 protein expression; shares compounds with PMP22 txn; S16 Schwann cells Pmp22-HiBiT, luminescence, 48 h; AID 1508647; 95 tested, under 10 active; Potency, µM (top dose mostly 27.9 µM), for the others: top-dose activity change, negative = inhibition, most hits filed as inhibitors
Target sequence (P25094 whole entry, looked up): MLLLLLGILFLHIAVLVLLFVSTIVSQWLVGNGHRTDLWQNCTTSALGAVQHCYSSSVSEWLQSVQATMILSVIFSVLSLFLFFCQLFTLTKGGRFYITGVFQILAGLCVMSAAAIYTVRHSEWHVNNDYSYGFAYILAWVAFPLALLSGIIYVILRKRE
The depositor's hits bear a star; [ ] = another dose, or the depositor's remark. An excerpt weighted towards active compounds, which were near 3.1% of everything screened. Unless noted, calls come from the whole dose curve; as a rule, active = well fitted curve in the direction sought with a large enough effect; inconclusive = small, poorly fitted or top-dose-only effect, or another doubt; inactive = no such curve, though single readings can be large; an effect the other way counts as inactive or inconclusive.

Results for NC1=N[C@H]2[C@H](CS[C@H]2CCCCC(=O)O)N1 ?
SKOV3 invasion: 9%[23.2 µM]

What do the screens show for `COc1ccc(-c2c(C)nn3c(N4CCN(c5ccccc5)CC4)cc(C)nc23)cc1OC`?
PMP22 txn: 17µM*; p53null 32C tox: 0%; SKOV3 invasion: 0%; pS6 MEF inh: -13%; S16 viability: -13%; p53null 39C tox: 16%; NLuc saturating: inconclusive; NLuc Km ctr: inconclusive; FLuc counter: -4%; S16 F2sN tox cnf: -16%; PMP22 txn conf: inconclusive

How did O=C(CN1C(=O)C2(OCCO2)c2ccccc21)c1ccc(Cl)cc1 do in these assays?
p53null 32C tox: 4%; p53null 39C tox: 3%

What do the screens show for `COc1ccc(CCNc2nc3c(c(=O)n(C)c(=O)n3C)n2Cc2ccc(F)cc2)cc1OC`?
PMP22 txn: 10µM*; p53null 32C tox: 5%; SKOV3 invasion: inconclusive; pS6 MEF inh: -18%; S16 viability: inconclusive; p53null 39C tox: -7%; NLuc saturating: inconclusive; NLuc Km ctr: inconclusive; FLuc counter: 10%; S16 F2sN tox cnf: -23%; PMP22 txn conf: -26%

Results for CC(C)c1ccc(C2=CC(c3cccc(Cl)c3)n3ncnc3N2)cc1 (stereo unspecified) ?
PMP22 txn: inconclusive; p53null 32C tox: 8%; SKOV3 invasion: -17%; pS6 MEF inh: -1%; S16 viability: inconclusive; p53null 39C tox: 7%

How did COc1cccc2c1C(=O)c1c(O)c3c(c(O)c1C2=O)C[C@@](O)(C(=O)CO)C[C@H]3O[C@H]1C[C@H](N)[C@H](O)[C@H](C)O1 do in these assays?
SKOV3 invasion: 5%

How did OCc1ccccc1O[C@@H]1O[C@H](CO)[C@H](O)[C@H](O)[C@H]1O do in these assays?
SKOV3 invasion: -9%

Results for COc1ccccc1Nc1ncnc2scc(-c3ccc(F)cc3)c12 ?
PMP22 txn: 18µM*; p53null 32C tox: -7%; SKOV3 invasion: 15%; pS6 MEF inh: 11%; S16 viability: -28%; p53null 39C tox: -5%; NLuc saturating: -8%; NLuc Km ctr: 4%; FLuc counter: 7%; S16 F2sN tox cnf: -2%; PMP22 txn conf: -49%

What do the screens show for `Clc1cccc(-c2noc3ncnc(NC4CCCCC4)c23)c1`?
PMP22 txn: inconclusive; p53null 32C tox: -3%; SKOV3 invasion: -1%; pS6 MEF inh: -13%; S16 viability: -19%; p53null 39C tox: -11%; NLuc saturating: -12%; NLuc Km ctr: 2%; FLuc counter: -11%; S16 F2sN tox cnf: -16%; PMP22 txn conf: 8.2µM*; PMP22 prot conf: -6%

What do the screens show for `O=C(COc1ccc(F)cc1)Nc1ccc2nc(SCc3ccccc3)sc2c1`?
PMP22 txn: 7µM*; p53null 32C tox: -10%; SKOV3 invasion: 2%; pS6 MEF inh: -13%; S16 viability: 17%; p53null 39C tox: -2%; NLuc saturating: -1%; NLuc Km ctr: -1%; FLuc counter: 8%; S16 F2sN tox cnf: -6%; PMP22 txn conf: inconclusive

What do the screens show for `CC(=O)c1ccc(NC(=O)COc2ccccc2-c2nc(C(C)C)no2)cc1`?
PMP22 txn: 13µM*; p53null 32C tox: -5%; SKOV3 invasion: 0%; pS6 MEF inh: -3%; S16 viability: 2%; p53null 39C tox: 1%; NLuc saturating: -9%; NLuc Km ctr: 6%; FLuc counter: -10%; S16 F2sN tox cnf: -33%; PMP22 txn conf: -27%

How did Clc1cccc(N2CCN(c3ncnc4c3nc3n4CCCCC3)CC2)c1 do in these assays?
PMP22 txn: 20µM*; p53null 32C tox: -18%; SKOV3 invasion: inactive; pS6 MEF inh: -21%; S16 viability: -10%; p53null 39C tox: inconclusive; NLuc saturating: inconclusive; NLuc Km ctr: 14µM*; FLuc counter: -3%; S16 F2sN tox cnf: inconclusive; PMP22 txn conf: inconclusive

How did O=C1NC(=O)C(=Cc2ccc3nccnc3c2)S1 do in these assays?
SKOV3 invasion: -13%[23.2 µM]

High-throughput results deposited in PubChem BioAssay by National Center for Advancing Translational Sciences (NCATS).
